Out of some 53,000 sequences screened, about 3,700 (7%) were called active.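 Rule for the calls: active = gene knockdowns whose robust z-score for IL-1 alpha signal is at least 2 or at most -2, so actives lie on both sides; inactive = the rest.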 The sample as a whole holds a higher share of actives than the screen did.
assay: Components of the Cytosolic LPS Sensing Pathway: Gene Identification via Genome-wide siRNA Screen; details: RAW264.7 macrophages, IL-1a HTRF, actives lie on both sides, screened at 100 nM (by protocol), cells primed 5 h with Pam3CSK4 first;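 note: robust z of the log signal after scaling to non-targeting control siRNA wells of the plate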
How it was run: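 RAW264.7; siRNA 100 nM final, RNAiMAX, 48h 37 degrees C; Pam3CSK4 5 h; LipidA + TransIT-TKO 24 h; IL-1a HTRF; CellTiter-Glo viability; robust z vs negative-control median.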

Sequence | z-score
GGUUCUGAACCAGCUGGAGTT against Chd3 | 2.72 (active)
GGAGUGAAGGGUCAUCCAGTT against Col9a2 | 5.07 (active)
GGCAAGCACACAAUGAUGCTT against Plin5 | -0.0222 (inactive)
GGCUUUUGAGAAUUCAUUCTT against Kcna5 | 2.75 (active)
CCUUAUUUUACGGAACUGCTT against Olfr1018 | 2.11 (active)
GCUUAAGCAGUGAUAAUAATT against B230317F23Rik | -1.65 (inactive)
GGUGGUAAAUAAUUAAGGATT against Clec14a | 0.623 (inactive)
CCAUAUGAGAAGAUGACACTT against Pdcl2 | -1.39 (inactive)
CCUCUACGAUGACUGGAUGTT against Sh3bp1 | 0.227 (inactive)
CCGCUGCAUAGCAUGUACATT against Dusp23 | 0.901 (inactive)
CCAUUAUUCUAGUGUCCUATT against Olfr1368 | -0.753 (inactive)
GGAGAACUCUUUCAGAUUCTT against Stk36 | 0.957 (inactive)
CCGACCAGAAGCUUUAAAGTT against Msrb1 | 1.05 (inactive)
GGACAUUAACGAGCUGAACTT against Ube2m | 0.67 (inactive)
UGUGGUCUUAGAAUCUAGCTT against Tdpoz3 | 4.49 (active)
GGAUGAUGUUCCCAUGCAATT against Cdca7l | -0.45 (inactive)
GGACAAAAGGCUGAGCAUCTT against Flt1 | -0.235 (inactive)
GGGCUUUGGAUGAACUGCATT against Cldn17 | -0.0702 (inactive)
GGAGCUCUGUGAAUCUCUUTT against Ska1 | -0.796 (inactive)
GGAAAAAACGCACCAGCAUTT against Pou2f1 | 0.0271 (inactive)
GCUUCAUGAUGAAUCACCUTT against Otulinl | -2.1 (active)
GCGCAUCGAAAAAUGGAUUTT against Rgl3 | 0.236 (inactive)

Sequence | z-score
GGUCCUUAUCGCUUGGAUGTT against Vwa8 | -0.202 (inactive)
CCACCCUGUGAAAAAGUCATT against Ccr3 | -1.08 (inactive)
GCUACUGACCAUUCUAACUTT against Tmem198b | 0.264 (inactive)
CCAUUAACGUAAAUUCUGUTT against Ankrd13c | -0.971 (inactive)
GGGAUAACACUCCUGUUUUTT against F630111L10Rik | -1.06 (inactive)
CGAAAAUCUUCUGGCUCACTT against Llgl2 | -0.922 (inactive)
CCAAAGGGAAGAGUUAUGCTT against Tmem126b | 2.34 (active)
GGAUUCACCUGUUAUCUUUTT against Tapbpl | 0.303 (inactive)
GGUGUUUUCCAACAUCCUCTT against Ccrl2 | 3.06 (active)
ACAAAUCCACGUGCAAUGUTT against Cyp2d9 | 0.943 (inactive)
GGUAUCAUCUAUAGAGACUTT against Prkch | -0.265 (inactive)
GCUGUUCAUAUAUCUUGCUTT against Olfr1386 | 1.17 (inactive)
GGUGGUUCACAAAUACUGUTT against Agtpbp1 | 0.264 (inactive)
CCUCUAUUCUCCGUCUAUGTT against Fars2 | 2.45 (active)
GGCAAGGAAUCAAUGUCUCTT against Fscn2 | -0.229 (inactive)
GGACAUGAAAGAAACGGUGTT against Bbc3 | -0.282 (inactive)
GCUGGUUUUGAACUGUACATT against Flt4 | 0.155 (inactive)
GGGCUUUCUCCAAUCGUAATT against Gm4876 | 0.603 (inactive)
GGAAGUUUUGGGAGUGUGUTT against Map3k20 | -1.08 (inactive)
GGACUUGAUUGAAGUCAUATT against Tmem132d | 0.242 (inactive)
CCAAAGAUGUUAUUGGACCTT against Olfr1152 | -1.1 (inactive)
GCAUAAGCGAAGAAGAAGUTT against Clk2 | 0.0795 (inactive)

Sequence | z-score
GGUUGUCUUGACACCCUACTT against Tnfrsf1b | -2.21 (active)
GGAGGAUCUUUCAAAGAGATT against Egfl8 | 0.763 (inactive)
GGCCAUCCAUUGAAGACAUTT against Stk-ps2 | 1.05 (inactive)
CCUAAGUUCCUGAAAAUAUTT against Epha5 | -0.454 (inactive)
GGCAUCCUUGAGCUUUAAATT against Nufip2 | -0.0213 (inactive)
GGCAGAGAAAUGGGCAAUGTT against Hcar1 | 2.12 (active)
GGUGGCUAAAAGCUCUUCCTT against Odc1 | 1.9 (inactive)
GGAAAUGACCUACGAAGAATT against Pfkfb4 | -1.26 (inactive)
GGAGAGUCCAGUUUCCAUUTT against Rnf113a1 | 1.44 (inactive)
GCAAUACCUCAGAAAAAGUTT against Tmem165 | -4.14 (active)
CCACCAUUCGGCUCUUUUGTT against Nupl2 | -0.822 (inactive)
GCCAUAGAAGUAGAAGUAGTT against Rbmx2 | -2.29 (active)
CGAUGGAAGCACUUAUUUATT against Lep | 0.984 (inactive)
CCCUAGUGAUAAGGAAUGCTT against Cxcl9 | 0.228 (inactive)
GGAAAAAGAUGCGACAAUGTT against A930012O16Rik | -1.01 (inactive)
GGAAAUACCCACCUUAUACTT against Efhc2 | 2.51 (active)
GCAUGGACAAAUGUCCCUGTT against Lce1f | -0.24 (inactive)
GGAACAAGAGAAUGAUGAATT against Col5a2 | 0.343 (inactive)
CAUCUUUCAUCAAAUAACUTT against Krtap31-2 | 2.49 (active)
GGAGAAGUCCAUACGGAUCTT against Gpr18 | 0.184 (inactive)
GCUGGAGUGUCAGUCAUAUTT against Reg4 | 3.35 (active)
GGAAAAUUAAUAGCACAAGTT against Acot13 | 0.0633 (inactive)

Sequence | z-score
AUGCAAGAGGAACGUAUCATT against Olfr1181 | -0.572 (inactive)
GCCAUGCUCACUGAACUUCTT against Nanp | -2.3 (active)
GGCGGAGAGGAAAUCUAUGTT against Mycs | 1.4 (inactive)
CCUCAUUCGAUACAUCUGUTT against Ints3 | 0.319 (inactive)
GGCAAUCAGCAUACCAACUTT against Thbs2 | -1.87 (inactive)
GGAAGAUAACCAUUUUGAATT against Setd4 | -0.777 (inactive)
CCAAGGUCUAAAAAAAUAGTT against Adamts19 | -0.907 (inactive)
GGCCUCAAGUUGCUAUGCCTT against Mlxipl | -0.2 (inactive)
CCCAAUAACAUCUUAAGAUTT against Lyn | -0.254 (inactive)
CCAGCAAUAGUUCAGCAGATT against Ccdc82 | -2.72 (active)
GGACGAUGGUUCCUGAAAATT against Snap91 | -1.39 (inactive)
CGAAAGAGAUGAUGAUAAUTT against Arrdc3 | 0.641 (inactive)
GGUUCAACGCAAAGUUCGCTT against Aldh4a1 | 0.347 (inactive)
GGCAUUCUGAAAAAAUAGCTT against Rb1cc1 | -1.55 (inactive)
GGAGUAAAUUGAGAAACCATT against Acsm5 | -0.149 (inactive)
GGUUCCUCAUUUGUAGAUGTT against D830050J10Rik | -1.19 (inactive)
GGAUGCUGAUUUAAAGACUTT against Rai14 | 1.69 (inactive)
CCAUCAUUUAUGAAGACCCTT against Dcaf7 | -1.44 (inactive)
GGCAUUUGCACAGUUUAUGTT against Upp2 | -1.42 (inactive)
CCCAACAACCAACUAUUUUTT against Kcna1 | 3.36 (active)
GCAGAUCAAUGGAUUCACCTT against Olfr57 | -1.51 (inactive)
GAUUCAGCAUUAUUUCUGUTT against Olfr980 | 0.524 (inactive)

Sequence | z-score
GGUCAGAUACAAUGUAUAUTT against Ap1s3 | -0.793 (inactive)
GGACACUAUAAGAAAGGAATT against Fnta | 0.708 (inactive)
GCAACUUACUUGAUCUGAATT against Ap2b1 | -0.292 (inactive)
GCUCUCUCUCUUCUUACUGTT against Olfr1160 | -2.16 (active)
GGUGUUGGAGACCAUGGAUTT against Clcn6 | 0.829 (inactive)
GGAGGAGACUAAAGAAAAUTT against Myf6 | -1.53 (inactive)
GCAUGUUACUAGGAUAACUTT against Mup20 | 2.27 (active)
GCGUGAACGGAUAAAAAAUTT against Figla | 1.09 (inactive)
GGAUGAUGAAUUCACACACTT against Calr | 3.18 (active)
GCGAGAAUUGGACAAAUUATT against Acot12 | 0.784 (inactive)
CCUUCUAGUGCAUCAGUGGTT against Olfr890 | -0.508 (inactive)
GGAGAGAGGGAAAAAAGAATT against Sox4 | -0.317 (inactive)
GCCUGAAUUUAGUGUUAAGTT against Hnmt | 1.72 (inactive)
GUUCUUAUAUAGGAUUGUGTT against Xkr9 | -0.782 (inactive)
CCAUAUAUUAUGGACCUUATT against Hepacam2 | -0.576 (inactive)
GGACACAGACAAUGAAAUGTT against Fetub | -2.35 (active)
GGUUGGAUUCCUGAUAUUATT against Moxd2 | -0.22 (inactive)
GGAAAUCACGACCAUGGCGTT against Gtf2b | 0.0198 (inactive)
GGAAGAAAAGGCUUCUCUUTT against Ube3c | -0.00788 (inactive)
GCAGUAUGGGACUAUGCUUTT against Cp | -0.0969 (inactive)
